Measured values: PubChem BioAssay (EPA / NIEHS)
Several values for one entry are separate records, joined by “and”; a condition that tells them apart may be missing. Identical values can stand only once. Records with an inconclusive call do not appear. Some structures have more than one record in an assay (separate samples or runs), and their calls can disagree. Activity calls are given as the source filed them. How the source made its calls, unless noted: active means hit-call score of the fitted dose curve at least 0.9, where 1 is the maximum; inconclusive means response in the unintended direction; inactive means score below 0.9.

Legend:
[1] = TOX21_p53_BLA_p4_viability: Viability Assessment in the Tox21 HCT-116 p53 Agonism Beta-lactamase Assay, Phase 4 (AID 2283597);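 further: hits lower the luminescence signal meaning cytotoxicity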
Method in brief: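 Following a 16 h exposure at 37C, the treated HCT116 wells were first read for the FRET ratio. They were then lysed with CellTiter-Glo, and ATP luminescence was recorded after 30 min at room temperature.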

[2] = target: Cellular tumor antigen p53 (Homo sapiens) (UniProt P04637); test: TOX21_p53_BLA_p5_ratio: Tox21 HCT-116 p53 Agonism Beta-lactamase Assay, Ratio, Phase 5 (AID 2283599)
Cellular tumor antigen p53 (Homo sapiens), sequence (P04637 whole entry, looked up): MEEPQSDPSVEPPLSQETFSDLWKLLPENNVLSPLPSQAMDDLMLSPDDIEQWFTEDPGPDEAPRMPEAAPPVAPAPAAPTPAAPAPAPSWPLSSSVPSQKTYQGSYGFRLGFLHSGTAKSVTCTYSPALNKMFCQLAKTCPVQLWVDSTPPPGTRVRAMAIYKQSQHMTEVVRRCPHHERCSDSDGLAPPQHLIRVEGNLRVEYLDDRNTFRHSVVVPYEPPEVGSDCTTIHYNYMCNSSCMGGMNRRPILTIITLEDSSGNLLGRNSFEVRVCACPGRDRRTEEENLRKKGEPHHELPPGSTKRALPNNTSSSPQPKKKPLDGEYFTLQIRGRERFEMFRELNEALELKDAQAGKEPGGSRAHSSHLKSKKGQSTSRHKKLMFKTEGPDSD
Method in brief: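 HCT-116 cells carrying a p53-inducible beta-lactamase reporter were seeded at 4000 cells/well and dosed after 5 h with compound in DMSO (217-fold dilution). After 16 h at 37C, CCF4-AM substrate was added for 2 h, and the 460/530 nm emission ratio was scored as gain-of-signal versus DMSO.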

[3] = TOX21_p53_BLA_p5_viability: Viability Assessment in the Tox21 HCT-116 p53 Agonism Beta-lactamase Assay, Phase 5 (AID 2283600)
Method in brief: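 After the 460/530 nm beta-lactamase measurement, the wells received an ATP-detection luciferase reagent; signal was read 30 min later at RT. Compound treatment lasted 16 h on cells pre-incubated 5 h post-seeding.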

[4] = target: Cellular tumor antigen p53 (Homo sapiens) (UniProt P04637); test: TOX21_p53_BLA_p4_ratio: Tox21 HCT-116 p53 Agonism Beta-lactamase Assay, Ratio, Phase 4 (AID 2283601)
Method in brief: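 HCT116 cells carrying an inducible beta-lactamase reporter were plated at 4000 cells/well, rested 5 h, then exposed to compounds in DMSO (217-fold dilution) for 16 h at 37C. CCF4-AM substrate was loaded 2 h at room temperature; 460/530 nm emission ratio scored gain-of-signal versus DMSO.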

[5] = Tanguay_ZF_120hpf_MORT_legacy: (Legacy) Oregon State University Tanguay Lab 120 Hour Post-fertilization zebrafish Assay for Mortality (AID 2283633);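 on AC50: fitted as increase in binary mortality versus DMSO negative control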
Method in brief: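 Static waterborne exposure from 6 to 120 hpf at 28C of single dechorionated wild-type (5D) embryos per well, 0.64% DMSO final. Death recorded present/absent by brightfield at 24 and 120 hpf.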

[6] = Tanguay_ZF_120hpf_YSE_legacy: (Legacy) Oregon State University Tanguay Lab 120 Hour Post-fertilization zebrafish Assay for Yolk Sac Edema (AID 2283634);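 on AC50: actives raise the incidence of yolk sac edema above the DMSO baseline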
Method in brief: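 Presence or absence of yolk sac edema was recorded at 120 hpf in surviving larvae. These were wild-type Tropical 5D embryos, chorion removed at 4 hpf, held in static exposure at 28C from 6 hpf with 0.64% DMSO vehicle.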

[7] = Tanguay_ZF_120hpf_AXIS_legacy: (Legacy) Oregon State University Tanguay Lab 120 Hour Post-fertilization zebrafish Assay for Body Axis Malformation (AID 2283635);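 on AC50: potency for an increased fraction of larvae scored with body axis malformation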
Method in brief: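 Binary scoring of axis defects at 120 hpf under brightfield, fitted positive versus DMSO. Tropical 5D embryos, chorion removed by pronase at 4 hpf, were singly exposed in sealed, dark plates at 28C from 6 hpf; DMSO 0.64% final.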

[8] = Tanguay_ZF_120hpf_EYE_legacy: (Legacy) Oregon State University Tanguay Lab 120 Hour Post-fertilization zebrafish Assay for Eye Malformation (AID 2283636)
Method in brief: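 Dechorionated wild-type Tropical 5D zebrafish embryos were exposed statically from 6 hpf, one per well, to 120 hpf at 28C in sealed, foil-covered plates with 0.64% DMSO. Eye malformation was scored present/absent by brightfield microscopy against DMSO controls.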

[9] = Tanguay_ZF_120hpf_SNOU_legacy: (Legacy) Oregon State University Tanguay Lab 120 Hour Post-fertilization zebrafish Assay for Snout Malformation (AID 2283637)
Method in brief: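 Tropical 5D wild-type zebrafish embryos, dechorionated with pronase at 4 hpf, were exposed singly from 6 hpf to 120 hpf statically at 28C in 0.64% DMSO. Snout malformation was scored present/absent by brightfield microscopy, fitted against DMSO.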

[10] = Tanguay_ZF_120hpf_OTIC_legacy: (Legacy) Oregon State University Tanguay Lab 120 Hour Post-fertilization zebrafish Assay for Otic Vesicle Malformation (AID 2283639)
Method in brief: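 Embryos from 5D wild-type adults exposed in plates; DMSO 0.64% v/v final. Sealed, light-protected, 28C, static to 120 hpf. Otic vesicle malformation recorded as binary endpoint; gain-of-signal fitted vs DMSO.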

[11] = Tanguay_ZF_120hpf_PE_legacy: (Legacy) Oregon State University Tanguay Lab 120 Hour Post-fertilization zebrafish Assay for Pericardial Edema (AID 2283640);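 on AC50: potency for increased incidence of pericardial edema versus DMSO baseline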
Method in brief: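 Scoring was binary, by brightfield microscopy at 120 hpf, and skipped where mortality occurred. Wild-type embryos were kept under sealed, foil-covered static exposure at 28C in 0.64% (vol/vol) DMSO.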

[12] = Tanguay_ZF_120hpf_BRAI_legacy: (Legacy) Oregon State University Tanguay Lab 120 Hour Post-fertilization zebrafish Assay for Brain Malformation (AID 2283641)
Method in brief: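 Binary brightfield scoring of brain malformation at 120 hpf in Tropical 5D larvae held under static exposure at 28C (0.64% v/v DMSO), non-mortality endpoints skipped if dead. Positive control: 5uM trimethyltin chloride; fit versus DMSO.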

[13] = Tanguay_ZF_120hpf_SOMI_legacy: (Legacy) Oregon State University Tanguay Lab 120 Hour Post-fertilization zebrafish Assay for Somite Malformation (AID 2283647)
Method in brief: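 Binary somite-defect scoring at 120 hpf, omitted for embryos that died, in wild-type (Tropical 5D) zebrafish with chorion removed by pronase at 4 hpf; static exposure began 6 hpf, single embryos per well, 28C, 0.64% DMSO; fitted positive versus DMSO.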

[14] = Tanguay_ZF_120hpf_PFIN_legacy: (Legacy) Oregon State University Tanguay Lab 120 Hour Post-fertilization zebrafish Assay for Pectoral Fin Malformation (AID 2283648);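 further: each larva judged yes or no for fin defect by brightfield with dead larvae skipped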
Method in brief: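 Tropical 5D wild-type embryos, dechorionated with pronase at 4 hpf, were placed singly in wells at 6 hpf and statically exposed until 120 hpf at 28C, sealed and dark, with 0.64% (vol/vol) final DMSO; pectoral fin malformation scored present/absent.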

[15] = Tanguay_ZF_120hpf_PIG_legacy: (Legacy) Oregon State University Tanguay Lab 120 Hour Post-fertilization zebrafish Assay for Pigmentation Malformation (AID 2283650)
Method in brief: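 Tropical 5D wild-type zebrafish embryos, dechorionated with pronase at 4 hpf, were exposed singly from 6 hpf to 120 hpf statically at 28C in sealed, dark plates with 0.64% DMSO; pigmentation scored present/absent by brightfield microscopy, fitted against DMSO.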

[16] = Tanguay_ZF_120hpf_CIRC_legacy: (Legacy) Oregon State University Tanguay Lab 120 Hour Post-fertilization zebrafish Assay for Circulatory Malformation (AID 2283651)
Method in brief: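 Read-out: presence or absence of circulatory malformation at 120 hpf, scored by brightfield microscopy, fitted in the gain-of-signal direction against DMSO baseline. Wild-type 5D larvae were exposed from 6 hpf after enzymatic chorion removal.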

[17] = Tanguay_ZF_120hpf_SWIM_legacy: (Legacy) Oregon State University Tanguay Lab 120 Hour Post-fertilization zebrafish Assay for Swim Bladder Malformation (AID 2283654);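 further: swim bladder malformation in each larva scored yes or no under brightfield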
Method in brief: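 Dechorionated Tropical 5D wild-type embryos, placed singly from 6 hpf, were statically exposed at 28C to 120 hpf with 0.64% DMSO final; swim bladder malformation was scored present/absent by brightfield microscopy, gain of signal relative to DMSO controls.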

[18] = Tanguay_ZF_120hpf_CFIN_legacy: (Legacy) Oregon State University Tanguay Lab 120 Hour Post-fertilization zebrafish Assay for Caudal Fin Malformation (AID 2283649)
Method in brief: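 Binary brightfield scoring of caudal fin defects at 120 hpf after static, light-shielded exposure at 28C from 6 hpf. Tropical 5D embryos, chorion removed with pronase at 4 hpf, final DMSO 0.64%.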

[19] = Tanguay_ZF_120hpf_JAW_legacy: (Legacy) Oregon State University Tanguay Lab 120 Hour Post-fertilization zebrafish Assay for Jaw Malformation (AID 2283638);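 on AC50: active means more embryos with jaw malformation than DMSO controls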
Method in brief: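 Binary jaw-malformation call at 120 hpf by brightfield microscopy. Embryos (Tropical 5D strain, chorion removed at 4 hpf) were dosed statically at 6 hpf, one per well, at 28C with 0.64% DMSO. Embryos that died were not scored.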

[20] = read-out: solute carrier (SLC22A6), SLC22A6 (gene 9356); test: LTEA_HepaRG_SLC22A6: Life Technologies and Expression Analysis (LTEA) Assay for solute carrier (SLC22A6) using HepaRG (AID 2283653; active means hit-call score of the fitted dose curve at least 0.9, where 1 is the maximum; inactive means score below 0.9); conditions: mRNA level, 48 h; actives raise or lower the signal
Method in brief: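 SLC22A6 transcript was measured by TaqMan qRT-PCR, normalized to three housekeeping genes, after 48 h duplicate exposure of HepaRG cells (100 uM top, half-log steps, 0.5% DMSO); bidirectional fit against vehicle.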

Measured: AC50

O=NN(c1ccccc1)c1ccccc1
inactive: [1] | [2] | [3] | [4] | [5] | [6] | [7] | [8] | [9] | [10] | [11] | [12] | [13] | [14] | [15] | [16] | [17]

C[C@]12CCC(=O)C=C1CC[C@@H]1[C@@H]2CC[C@]2(C)C(=O)CC[C@@H]12
inactive: [1] | [2] | [3] | [4] | [5] | [13] | [16] | [17]
active: [6] 36.2 µM | [7] 40.2 µM | [8] 45.5 µM | [9] 37.7 µM | [11] 36.3 µM | [12] 49.8 µM | [14] 35.1 µM | [18] 40.4 µM | [15] 43.9 µM

ClC1=C(Cl)[C@]2(Cl)[C@@H]3[C@@H](Cl)[C@H]4O[C@H]4[C@@H]3C1(Cl)C2(Cl)Cl
active: [1] 65.1 µM | [4] 72.3 µM
inactive: [2] | [3] | [5] | [6] | [7] | [8] | [9] | [19] | [10] | [11] | [12] | [13] | [14] | [16]

COS(=O)(=O)OC
inactive: [1] | [2] | [3] | [4] | [5] | [6] | [7] | [8] | [9] | [10] | [11] | [13] | [14] | [15] | [16] | [20] | [17]

Clc1ccc(Cl)cc1
inactive: [1] | [2] | [3] | [4] | [5] | [6] | [7] | [8] | [9] | [10] | [11] | [13] | [18] | [15] | [16] | [20]

CC(C)(c1ccccc1)c1ccc(O)cc1
active: [1] 71 µM and 65.8 µM | [2] 73.1 µM | [4] 81.7 µM and 70.4 µM | [5] 19.1 µM
inactive: [2] | [3] | [7] | [8] | [10] | [11] | [13] | [18] | [15] | [16] | [17]

ClC1=C(Cl)[C@]2(Cl)[C@@H]3[C@H]4C[C@H]([C@@H]5O[C@H]45)[C@@H]3[C@@]1(Cl)C2(Cl)Cl
active: [6] 72 µM | [7] 45.4 µM | [11] 39 µM | [12] 66.7 µM | [13] 65.6 µM | [18] 66.1 µM
inactive: [1] | [2] | [3] | [4] | [5] | [8] | [9] | [10] | [14] | [16] | [17]

Cc1cccc([N+](=O)[O-])c1
inactive: [1] | [2] | [3] | [4] | [5] | [6] | [7] | [8] | [9] | [19] | [10] | [11] | [12] | [13] | [14] | [18] | [15] | [17]

CC(C)C(=O)OCC(C)(C)C(OC(=O)C(C)C)C(C)C (stereo not given)
active: [5] 26.2 µM | [19] 41.6 µM | [11] 28.8 µM
inactive: [1] | [2] | [3] | [4] | [6] | [7] | [8] | [9] | [10] | [12] | [13] | [18] | [15] | [16] | [17]

OCC(O)CO
inactive: [1] | [2] | [3] | [4]

CC(C)(O)C(=O)Nc1ccc([N+](=O)[O-])c(C(F)(F)F)c1
active: [7] 6.35 µM | [8] 21.7 µM | [9] 7.43 µM | [19] 23.1 µM | [11] 23.2 µM
inactive: [1] | [2] | [3] | [4] | [5] | [6] | [12] | [13] | [14] | [15] | [16] | [17]

CCOC(=O)C(O)(c1ccc(Cl)cc1)c1ccc(Cl)cc1
inactive: [5] | [6] | [7] | [8] | [9] | [19] | [10] | [11] | [12] | [14] | [18] | [15] | [17]
active: [1] 59.7 µM and 25.1 µM | [2] 80.1 µM and 66.1 µM | [3] 81.7 µM and 24.7 µM | [4] 68.6 µM and 60.8 µM

O=C(NC(=O)c1c(F)cccc1F)Nc1cc(Cl)c(OC(F)(F)C(F)F)c(Cl)c1
inactive: [1] | [2] | [3] | [4] | [5] | [6] | [7] | [8] | [9] | [10] | [11] | [12] | [13] | [14] | [18] | [16]

C=CC(=O)NCNC(=O)C=C
inactive: [1] | [2] | [3] | [4] | [5] | [6] | [7] | [8] | [9] | [10] | [11] | [12] | [13] | [14] | [18] | [15] | [16] | [17]

NS(=O)(=O)C(F)(F)C(F)(F)C(F)(F)C(F)(F)C(F)(F)C(F)(F)C(F)(F)C(F)(F)F
inactive: [1] | [4] | [6] | [7] | [8] | [9] | [10] | [11] | [12] | [13] | [14] | [15] | [16]
active: [2] 82.3 µM | [3] 46.1 µM | [5] 24.9 µM | [18] 4.88 µM
